D3 antag – D3 dopamine receptor (human) antagonism; D3R cells, DiscoveRx beta-arrestin luminescence, antagonist mode; active compounds read low; max response, negative = inhibition, %; 2.5% of 360,000 active; AID 652054; in the data active means max response below about -50%
Target sequence (P35462 whole entry, looked up): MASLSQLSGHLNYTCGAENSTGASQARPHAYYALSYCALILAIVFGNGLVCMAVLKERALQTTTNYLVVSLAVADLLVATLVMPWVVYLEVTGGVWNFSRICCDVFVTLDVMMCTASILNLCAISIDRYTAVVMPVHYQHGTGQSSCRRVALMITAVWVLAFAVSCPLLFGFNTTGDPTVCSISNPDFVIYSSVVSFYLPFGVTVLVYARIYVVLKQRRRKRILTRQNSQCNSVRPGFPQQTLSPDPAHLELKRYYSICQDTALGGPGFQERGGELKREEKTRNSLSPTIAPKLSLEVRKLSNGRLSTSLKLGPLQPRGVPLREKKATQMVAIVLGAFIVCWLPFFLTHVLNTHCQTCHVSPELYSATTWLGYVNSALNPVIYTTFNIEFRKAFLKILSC
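Cells plated overnight at 1500 cells/well, then exposed to library compounds with dopamine controls for 90 minutes at 37 degrees C. DiscoveRx reagent added for 30–60 minutes at room temperature; luminescence read, quantitative HTS format.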
D3 ag – activates the human D3 dopamine receptor; P35462; max activation, %; D3R DiscoveRx beta-arrestin cells, luminescence, 90 min; 0.58% of 410,000 active; in the data active means max activation above about 30%
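Cells at 1500/well, incubated overnight, then treated with pinned compounds (dopamine as control) for 90 min at 37 degrees C. DiscoveRx reagent added for 30 - 60 minutes at room temperature; luminescence read.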
D1 agonist – human D1 receptor agonism; HEK293 T-REx D1 cells, calcium flux, agonist mode; activation, % at 2 µM; 1% of 360,000 active; in the data active means activation above about 30%
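Inducible HEK293 T-REx D1 cells, force-coupled to calcium signalling, were plated at 4000 cells/well with tetracycline and held overnight at 30 C. After no-wash calcium dye loading, compound-evoked calcium rise over 180 s flagged agonists.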
D1 potentiator – potentiators of human D1 dopamine receptor; 0.036% of 360,000 active; potentiation, % at 10 µM; P21728; HEK293 TREx D1 cells, calcium flux, dopamine EC20 potentiation; in the data active means potentiation above about 30%
D1 antag – antagonists of human D1 dopamine receptor; HEK293 TREx D1 cells, calcium flux, dopamine EC80; active compounds read low; 3.2% of 360,000 active; AID 504652; activity change, negative = inhibition, % at 10 µM; P21728; in the data active means activity change below about -30%
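HEK293 T-REx cells expressing inducible, force-coupled D1 receptor; no-wash Ca dye, 30–90 min RT. Cmpd → 180 s read at 1 Hz → EC80 DA → 180 s read.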
Each line names hits and unclear results; the compound was inactive in the other large screens; ! = a repeat was not active. A selection: hits, their analogues and other compounds. The true share with any hit is near 6%.

Cc1c(Cl)cccc1NC(=O)CSc1nc(=O)n(Cc2cccnc2)c2c1CCC2	none (no result: D3 antag, D1 antag)
c1cncc(-c2nn3c(Cn4nnc5ccccc54)nnc3s2)c1	D3 ag 51
CCN(CC)C(=O)c1c(-c2ccccc2)oc2ccc(O)cc12	D1 antag -31
CCN1C(=O)[C@H]2[C@@H](c3ccc(-c4ccc(F)cc4)c(OC)c3)N[C@@](C)(C(=O)OC)[C@H]2C1=O	D3 antag -51.4
Cc1cc(Nc2cccc(C(F)(F)F)c2)nc2ccc(NC(=O)c3ccc(N(C)C)cc3)cc12	none (no result: D3 antag)
COc1ccccc1Cc1c(-c2ccco2)nc2ccc(C)cn12	D3 antag -50.5 (no result: D1 agonist, D1 potentiator, D1 antag)
CN(CC1CCCN(CCc2cccc(C(F)(F)F)c2)C1)C(=O)c1cc2ccccc2o1 (configuration not stated)	D3 antag -74.0
Cc1cn2c(=O)cc(COC(=O)c3ccc(NC(=O)COc4ccc(C)c(C)c4)cc3)nc2s1	D1 antag -36 (no result: D3 antag)
O=C(O)CC(CCc1ccccc1)OC1OC(CO)C(O)C(O)C1O (configuration not stated)	D3 ag 32.9
Cc1ccccc1OCCCCc1c(C)n[nH]c1C	none
Cc1ccc(NC(=O)c2c(C)nn(-c3ccccc3)c2-n2cccc2)c(Cl)c1	D1 antag -32.9 (no result: D3 antag)
c1cncc(CSc2ccc(-c3ccc4c(c3)OCO4)nn2)c1	D1 antag -39.1
Cc1ccc(CSCC(=O)N2CCN(c3ccccc3F)CC2)cc1	none (no result: D3 antag)
Clc1cccc(-n2cc(-c3ccccc3)c3c(N4CCCCC4)ncnc32)c1	none (no result: D3 antag)
COc1ccc(-n2c(=O)c(CCC(=O)N3CCN(c4cccc(OC)c4)CC3)nc3ccccc32)cc1	none (no result: D1 agonist, D1 potentiator, D1 antag)
CCOC(=O)N1CCN(CC(=O)Nc2c(C(=O)OC)[nH]c3cccc(Cl)c23)CC1	D3 antag inconclusive, D3 ag 39.5
CCOC(=O)c1c(C)oc2ccc(N(C(=O)c3ccncc3)S(=O)(=O)c3ccc(Br)cc3)cc12	D1 antag -57 (no result: D3 antag)
COc1ccc(S(=O)(=O)c2cc3cc(C(C)(C)C)cc(O)c3oc2=O)cc1	none (no result: D3 antag)
CN1CCCN(C(c2ccccc2)c2ccc(Cl)cc2)CC1 (configuration not stated)	D3 antag -113, D1 agonist 40
COc1ccc(CNC(=O)Nc2cn(CC(C)C)c(=O)c3ccccc23)cc1	none (no result: D3 antag)
CCOC(=O)c1ccccc1NC(=O)C(=O)Nc1ccc2nc3n(c(=O)c2c1)CCCCC3	none (no result: D3 antag)
CCCCn1nnnc1C(c1cc2ccccc2o1)N(CCC#N)Cc1ccccc1 (configuration not stated)	D3 antag -52.7 (no result: D1 agonist, D1 potentiator, D1 antag)
COc1ccc(CCNc2ncnc3c2cnn3-c2cccc(Cl)c2)cc1	none (no result: D3 antag)
Cn1c(N)c(C(=O)COC(=O)/C=C/c2cccc(F)c2)c(=O)n(C)c1=O	none
COc1ccccc1NC(=O)NCC1(N(C)C)CCCCC1	D3 antag -81.8
Cc1ccc(CNC(=O)c2cn(C3CCCCC3)c(=O)c3c2c2ccccc2n3C)o1	D3 antag -75
CCN(c1ccccc1)S(=O)(=O)c1ccc2c(c1)CC(C)N2C(=O)C1CC1 (configuration not stated)	D1 antag -32
Cc1cccc(C(=O)Nc2ccc(C(=O)/C=C/c3cccnc3)cc2)c1	D3 antag -81.0
COc1ccc(/C(O)=C/c2nc3ccccc3n(-c3ccccc3)c2=O)cc1	D1 agonist 39
COc1ccc(NC(=O)C2(C)CCN2CCc2ccccc2)cc1OC (configuration not stated)	D3 ag 72 (no result: D1 agonist, D1 potentiator, D1 antag)
COc1cc(C(=O)NC(=S)Nc2ccc3c(c2)OCO3)cc(OC)c1OC	D1 antag -35.1
CNc1oc(Cc2ccccc2)nc1S(=O)(=O)c1ccccc1	D3 antag -89.5
CCCCOc1ccc(C(=O)NCCN2CCC(n3c(=O)[nH]c4ccccc43)CC2)cc1	D3 antag -60 (no result: D1 agonist, D1 potentiator, D1 antag)
CN(C)/C=C/C(=O)c1ccc(Cl)cc1	D1 antag -86
CCc1cc(=O)oc2c(C)c(OCC(=O)NCC3CCC(C(=O)O)CC3)ccc12 (configuration not stated)	D1 antag -66
Cc1ccc(Oc2ccc(NC(=O)Cn3ccsc3=N)cc2)cc1	D1 agonist 85.1
COc1ccc(NS(=O)(=O)c2cc(C(=O)N3CCN(C/C=C/c4ccccc4)CC3)ccc2C)cc1	D3 ag 49
O=c1oc2c(CN3CCOCC3)c(O)ccc2c2c1CCC2	none
O=C(NCCN1CCOCC1)c1ccc(-c2ccccc2)cc1	D1 antag -36.3
Cc1ccc2c(c1)N(C(=O)CCC(=O)NCc1cccs1)CCO2	none (no result: D3 antag)
COc1cc(SC)ccc1C(=O)OCC(=O)NC1CCCC1	none
CCN(CC)S(=O)(=O)c1ccc(N=NC2=C(O)CCCC2=O)cc1	none
COC(=O)CN(c1nc(C)c(Br)c(OC)n1)S(=O)(=O)c1ccccc1	none
N#C/C(=C/c1ccc(N2CCCCC2)o1)c1cccc(F)c1	D3 antag -69
O=C(O)/C=C/C(=O)N1CCN(c2cccc(Cl)c2)CC1	D3 antag -60, D1 antag -41
O=S(=O)(Nc1ccc2c(c1)nc1n2CCN(Cc2ccccc2)C1)c1ccc(F)cc1	none
O=C(Nc1c2c(nn1-c1ccc(Cl)cc1)CS(=O)(=O)C2)c1ccccc1F	none (no result: D3 antag)
O=C1Nc2ccccc2S/C1=C/c1cccs1	none
Cc1nnsc1C(=O)N/N=C/c1ccccc1	none
O=C(CSc1nnc2ccc3ccccc3n12)Nc1ccccc1Cl	none (no result: D3 antag)
Cc1cc(Br)ccc1NC(=O)c1ccc(NS(=O)(=O)c2c(C)noc2C)cc1	none (no result: D3 antag)
CCN(C(=O)Cn1nc(Cc2ccncc2)c2ccccc2c1=O)c1ccc(OC)cc1	none (no result: D3 antag)
CC(CN1CCN(c2ccccc2)CC1)c1ccccc1 (configuration not stated)	D3 antag -64.3, D1 antag -58.8
Clc1ccccc1/C=N/N1CCN(Cc2ccccc2)CC1	none
Cc1ccc(-n2ncc3c(NCCCN4CCOCC4)ncnc32)cc1Cl	none (no result: D3 antag)
COc1ccccc1C(=O)NC1=NC(c2ccc(Br)cc2)CC(=O)N1 (configuration not stated)	none (no result: D3 antag)
Cc1ccc(C(=O)N2CCN(Cc3ccc4c(c3)OCO4)CC2)cc1[N+](=O)[O-]	none
COc1cc(C(=O)NCC(c2cccs2)N2CCc3ccccc32)cc(OC)c1OC (configuration not stated)	none
CCN(CC)CC(O)CN1c2ccccc2Sc2ccccc21 (configuration not stated)	none
CCc1ccc(Sc2cc(C(=O)NCc3ccccc3OC)c3ccccc3n2)cc1	none (no result: D3 antag)
Cc1ccc(-c2nnc(Nc3ccc(Br)cc3)c3ccccc23)cc1S(=O)(=O)N1CCCCC1	none (no result: D3 antag)

Assay outcomes: PubChem BioAssay, National Center for Advancing Translational Sciences (NCATS)
